Reference: article PMC5540273 (PLoS ONE, 2017)

Tests used:
Details in all cases: concentration: 1 μM,replicates: in singlicate; n = 1
TESK1 = tested on: TESK1
TGFBR1 = tested on: TGFBR1
TGFBR2 = tested on: TGFBR2
TIE1 = tested on: TIE1
TIE2 = tested on: T1, TIE2
T1 construct: gene TEK

TLK1 = tested on: TLK1
TLK2 = tested on: TLK2
TNIK = tested on: TNIK
TNK1 = tested on: TNK1
TNK2 = tested on: TNK2
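Note: KINOMEscan kinase panel screen.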

Structure (SMILES)	%Inh (TESK1)	%Inh (TGFBR1)	%Inh (TGFBR2)	%Inh (TIE1)	%Inh (TIE2)	%Inh (TLK1)	%Inh (TLK2)	%Inh (TNIK)	%Inh (TNK1)	%Inh (TNK2)
COc1cc2nccc(Nc3ccc(Oc4ccccc4)cc3)c2cc1OC.Cl [GI261656]	5%	2%	0%	0%	0%	0%	0%	0%	92.8%	47%
Cl.c1ccc(Oc2ccc(Nc3ccnc4cc(-c5ccc(CN6CCNCC6)o5)ccc34)cc2)nc1 [GW567142]	0%	21%	0%	0%	0%	9%	1%	0%	61%	38%
COC(=O)Nc1nc2cc(Oc3ccc(NC(=O)Nc4cc(C(F)(F)F)ccc4Cl)cc3)ccc2[nH]1.Cl [GW697465]	7%	28%	6%	91.5%	99.2%	0%	0%	0%	28%	8%
O=c1[nH]cc(-c2ccc(O)cc2)c2sc(-c3ccncc3)cc12 [GSK1033723]	0%	0%	0%	0%	89%	6%	0%	4%	0%	5%
Cc1n[nH]c2cc(Nc3ccnc(Nc4cccc(CN5CCOCC5)c4)n3)ccc12 [GW682569]	27%	54%	84%	45%	2%	9%	2%	25%	33%	10%
COC(=O)c1cccc(NC(=O)NC2CCN(c3ccnc(NCc4ccc(F)cc4)n3)CC2)c1 [GSK1379860]	16%	25%	0%	0%	0%	0%	0%	0%	0%	15%
COc1cccc(C2=C(Nc3cccc(Cl)c3)C(=O)NC2=O)c1 [SB-341556]	17%	12%	0%	4%	0%	38%	29%	0%	32%	15%
CC(=O)Nc1ccc(-c2cc3ncnc(SCC(=O)O)c3s2)cc1	6%	7%	46%	17%	6%	20%	8%	16%	0%	0%
Nc1nccc(-c2ccc3c(N)n[nH]c3c2)n1 [GSK1034945]	2%	–	0%	0%	0%	14%	0%	2%	0%	5%
Cn1ccc2ncnc(Oc3ccc(NC(=O)Nc4cncc(C(F)(F)F)c4)c(Cl)c3)c21	0%	0%	0%	80%	92.8%	5%	0%	0%	0%	0%
Cc1ccc2c(-c3ccnc(Nc4ccc(C(F)(F)F)cc4)n3)cnn2n1 [GW819776]	0%	21%	60%	0%	6%	18%	17%	9%	13%	0%
CCn1c(-c2nonc2N)nc2cncc(Br)c21 [SB-738004]	19%	0%	0%	0%	0%	9%	6%	18%	0%	0%
CSc1nccc(-c2c(-c3ccc(F)cc3)ncn2CCCN2CCOCC2)n1.Cl [SB-217146]	0%	0%	0%	0%	0%	0%	15%	0%	26%	0%
COc1cc2ncn(-c3cc(OCC4CCCCC4)c(C(N)=O)s3)c2cc1OC [GSK204559]	18%	0%	0%	19%	0%	6%	12%	58%	5%	4%
CN1CCN(CCCNc2nccc(-c3c(-c4ccc(F)cc4)nn4cc(C(N)=O)ccc34)n2)CC1 [GW622475]	23%	92.3%	77%	6%	0%	39%	0%	76%	0%	13%
CCN1CCN(CCCC(=O)Nc2n[nH]c3nc(-c4ccc(O)cc4)c(Br)cc23)CC1 [SB-731579]	0%	0%	0%	19%	0%	8%	0%	7%	34%	0%
O=C(NCC1CC1)c1ccc(-c2cc(C(=O)NC3CC3)ccc2F)cc1 [GW810445]	0%	27%	0%	0%	0%	0%	0%	0%	30%	0%

Structure (SMILES)	%Inh (TESK1)	%Inh (TGFBR1)	%Inh (TGFBR2)	%Inh (TIE1)	%Inh (TIE2)	%Inh (TLK1)	%Inh (TLK2)	%Inh (TNIK)	%Inh (TNK1)	%Inh (TNK2)
CN(c1ccc2c(c1)nc(NCc1ccc(F)cc1)n2C)c1ccnc(Nc2ccc(CS(C)(=O)=O)cc2)n1.Cl [GW813244]	4%	0%	2%	92.2%	37%	15%	10%	22%	43%	0%
COc1cccc(CNC(=O)NC2CCN(c3ccnc(Nc4cc(OC)c(OC)c(OC)c4)n3)C2)c1 (centres unmarked) [GSK1379765]	40%	24%	0%	100%	0%	0%	0%	0%	0%	8%
C[C@@H](Oc1cc(-n2cnc3cc(-c4cnn(C)c4)ccc32)sc1C(N)=O)c1ccccc1Cl [GSK580432]	37%	0%	0%	94.2%	82%	0%	0%	48%	59%	64%
NC(=O)Nc1sc(-c2ccc(F)cc2)cc1C(N)=O [GW789449]	24%	27%	0%	0%	12%	4%	0%	33%	32%	26%
c1ccc(Oc2ccc(Nc3ccnc4ccc(-c5ccccn5)cc34)cc2)cc1 [GW407034]	29%	10%	0%	2%	2%	0%	0%	0%	28%	23%
CS(=O)(=O)Nc1ccc(-c2ccnc3[nH]ccc23)cc1 [GSK993273]	4%	0%	0%	28%	3%	63%	63%	32%	0%	14%
Cn1ccc2ncnc(Oc3ccc(NC(=O)Nc4cccc(C(F)(F)F)c4)c(F)c3)c21	11%	0%	19%	96.7%	92.8%	0%	2%	0%	17%	0%
CC(C)S(=O)(=O)N1CCN(Cc2ccc3c(c2)nc(NC(=O)c2ccsc2)n3C[C@H](O)c2ccccc2)CC1 [GW635815]	37%	0%	0%	28%	0%	0%	0%	65%	79%	19%
O=C1NCCc2[nH]c(-c3ccncc3)cc21	6%	33%	44%	0%	5%	31%	8%	35%	15%	0%
Cn1cc(-c2cccc3c(N)c(C(N)=O)nnc23)cn1	0%	0%	16%	6%	1%	2%	0%	5%	0%	0%
Cc1cccc(-c2nc(Nc3ccncc3)c3sccc3n2)n1 [GW869641]	10%	–	95.6%	43%	38%	0%	9%	55%	26%	0%
COc1ccc(Nc2nccc(N3CCC(NC(=O)c4cccc(C#N)c4)C3)n2)cc1 (centres unmarked) [GSK1379730]	46%	0%	0%	16%	5%	0%	0%	0%	0%	11%
Cn1ccc2ncnc(Oc3ccc(NC(=O)Nc4ccnc(C(F)(F)F)c4)c(Cl)c3)c21	0%	0%	53%	76%	11%	6%	0%	0%	0%	0%
Cn1ccc2ncnc(Oc3ccc(NC(=O)Nc4cccc(C(F)(F)F)c4)c(Cl)c3)c21	0%	17%	0%	85%	94.8%	74%	0%	18%	6%	0%
CC(C)c1nc(-c2cccc(NS(=O)(=O)c3ccccc3)c2)c(-c2ccnc(Nc3ccc4c(c3)CN(C)CC4)n2)s1 [GSK1649598]	97.5%	94.1%	94.8%	91.5%	99%	41%	33%	93.7%	100%	96.2%
FC(F)(F)c1cc(Br)cc(Nc2nccc(-c3cnn4ncccc34)n2)c1 [GW810578]	11%	27%	99.3%	18%	0%	0%	14%	0%	36%	0%
COC(=O)c1cccc(NC(=O)NC2CCN(c3ccnc(Nc4cc(OC)c(OC)c(OC)c4)n3)C2)c1 (centres unmarked) [GSK1379767]	19%	0%	0%	19%	4%	14%	15%	0%	0%	4%
